Legend:
Experiment in all cases: DAPPL (digital affinity profiling via proximity ligation, sequencing); 10 mM Tris-HCl pH 7.5, 50 mM NaCl, 1 mM DTT, 4% glycerol, room temperature, 30 min; GST-TFs on glutathione beads, 16-mer random dsDNA library, 0.1% formaldehyde crosslink after washing; high values mean tight binding
Conditions in all cases: protein: recombinant; tags: N-terminal GST; dsDNA, one strand shown
FLI1 = biological target: T1, FLI1 (Homo sapiens, UniProt Q01543 1-452)
T1 sequence: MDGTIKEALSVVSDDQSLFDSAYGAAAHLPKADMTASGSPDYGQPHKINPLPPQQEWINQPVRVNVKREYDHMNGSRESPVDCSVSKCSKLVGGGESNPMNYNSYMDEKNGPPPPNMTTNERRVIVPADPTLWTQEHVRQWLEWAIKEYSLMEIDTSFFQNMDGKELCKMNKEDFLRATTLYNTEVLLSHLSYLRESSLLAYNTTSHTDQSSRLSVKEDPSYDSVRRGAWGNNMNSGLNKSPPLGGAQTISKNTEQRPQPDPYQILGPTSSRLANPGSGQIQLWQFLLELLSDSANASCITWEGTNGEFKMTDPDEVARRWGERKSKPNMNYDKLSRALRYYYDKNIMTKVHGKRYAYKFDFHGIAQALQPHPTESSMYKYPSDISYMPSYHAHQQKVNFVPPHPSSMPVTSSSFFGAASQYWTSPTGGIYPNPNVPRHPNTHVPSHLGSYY
In short: (§1)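 Binding signal is given per hexamer as its read frequency for a factor divided by its frequency in the tag-only sample. GST-fused human transcription factors were expressed in yeast, captured on glutathione beads, barcoded with DNA and pooled with that sample, then incubated with 200 nmole of a 16-mer random double-stranded DNA library in Tris/NaCl/DTT/glycerol buffer for 30 min at room temperature. The pools were then washed, crosslinked, proximity-ligated, amplified by PCR and sequenced on an Illumina NextSeq500.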

ELK1 = biological target: T2, ELK1 (Homo sapiens, UniProt P19419 1-428)
T2 sequence: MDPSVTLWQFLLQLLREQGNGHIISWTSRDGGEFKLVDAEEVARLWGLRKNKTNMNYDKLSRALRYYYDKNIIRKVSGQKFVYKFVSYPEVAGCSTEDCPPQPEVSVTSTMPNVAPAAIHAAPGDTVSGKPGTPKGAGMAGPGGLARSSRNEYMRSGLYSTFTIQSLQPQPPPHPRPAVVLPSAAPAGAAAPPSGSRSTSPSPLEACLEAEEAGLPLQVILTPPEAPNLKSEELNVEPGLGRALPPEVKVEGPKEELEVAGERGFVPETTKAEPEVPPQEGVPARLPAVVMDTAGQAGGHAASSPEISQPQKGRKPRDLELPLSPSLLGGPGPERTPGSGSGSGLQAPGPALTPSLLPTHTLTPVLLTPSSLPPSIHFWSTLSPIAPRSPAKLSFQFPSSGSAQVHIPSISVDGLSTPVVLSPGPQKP
In short: as §1

GABPA = biological target: T3, GABPA (Homo sapiens, UniProt Q06546 1-454)
T3 sequence: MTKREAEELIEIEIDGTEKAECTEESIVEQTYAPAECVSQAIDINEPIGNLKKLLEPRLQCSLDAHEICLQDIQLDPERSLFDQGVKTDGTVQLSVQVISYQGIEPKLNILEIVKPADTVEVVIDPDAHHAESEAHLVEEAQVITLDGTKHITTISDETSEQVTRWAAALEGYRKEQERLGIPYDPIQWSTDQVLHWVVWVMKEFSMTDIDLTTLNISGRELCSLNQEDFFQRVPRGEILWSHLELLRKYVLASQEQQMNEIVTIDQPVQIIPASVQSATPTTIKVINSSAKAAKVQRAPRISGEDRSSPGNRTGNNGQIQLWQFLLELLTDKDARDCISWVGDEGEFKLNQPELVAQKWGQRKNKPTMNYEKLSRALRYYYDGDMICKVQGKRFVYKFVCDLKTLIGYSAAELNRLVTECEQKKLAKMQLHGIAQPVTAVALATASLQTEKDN
In short: as §1

ERG = biological target: T4, ERG (Homo sapiens, UniProt P11308 1-479)
T4 sequence: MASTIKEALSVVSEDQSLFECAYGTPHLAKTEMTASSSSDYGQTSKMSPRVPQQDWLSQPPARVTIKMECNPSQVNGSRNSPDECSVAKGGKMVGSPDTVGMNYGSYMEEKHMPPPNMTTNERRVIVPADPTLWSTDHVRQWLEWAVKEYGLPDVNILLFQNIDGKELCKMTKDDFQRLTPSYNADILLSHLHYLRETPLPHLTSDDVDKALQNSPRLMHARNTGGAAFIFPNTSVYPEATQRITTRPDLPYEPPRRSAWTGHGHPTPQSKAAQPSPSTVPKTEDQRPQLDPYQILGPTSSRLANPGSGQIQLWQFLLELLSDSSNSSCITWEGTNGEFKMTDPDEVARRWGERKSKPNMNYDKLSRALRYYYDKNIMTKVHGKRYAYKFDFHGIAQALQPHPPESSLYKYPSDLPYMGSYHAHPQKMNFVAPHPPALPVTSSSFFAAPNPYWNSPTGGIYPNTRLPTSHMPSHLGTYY
In short: as §1

ELF1 = ELF1 (Homo sapiens, UniProt P32519 1-619)
ELF1, sequence (P32519 whole entry): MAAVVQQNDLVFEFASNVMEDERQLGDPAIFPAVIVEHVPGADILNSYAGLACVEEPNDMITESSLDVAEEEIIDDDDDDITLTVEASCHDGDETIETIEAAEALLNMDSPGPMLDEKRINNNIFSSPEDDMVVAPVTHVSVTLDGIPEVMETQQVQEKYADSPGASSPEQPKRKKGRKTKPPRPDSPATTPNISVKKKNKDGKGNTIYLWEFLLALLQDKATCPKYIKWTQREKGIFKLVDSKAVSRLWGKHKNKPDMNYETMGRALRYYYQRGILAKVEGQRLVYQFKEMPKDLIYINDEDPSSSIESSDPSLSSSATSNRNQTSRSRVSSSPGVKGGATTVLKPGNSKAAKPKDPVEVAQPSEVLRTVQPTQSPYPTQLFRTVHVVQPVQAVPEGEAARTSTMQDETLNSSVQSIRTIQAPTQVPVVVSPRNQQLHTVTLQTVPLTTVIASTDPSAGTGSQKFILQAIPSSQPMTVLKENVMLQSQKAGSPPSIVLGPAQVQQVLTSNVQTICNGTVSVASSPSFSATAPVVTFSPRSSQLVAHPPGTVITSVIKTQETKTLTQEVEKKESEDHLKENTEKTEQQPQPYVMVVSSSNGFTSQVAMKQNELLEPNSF
In short: as §1

EHF = biological target: T5, EHF (Homo sapiens, UniProt Q9NZC4 1-300)
T5 sequence: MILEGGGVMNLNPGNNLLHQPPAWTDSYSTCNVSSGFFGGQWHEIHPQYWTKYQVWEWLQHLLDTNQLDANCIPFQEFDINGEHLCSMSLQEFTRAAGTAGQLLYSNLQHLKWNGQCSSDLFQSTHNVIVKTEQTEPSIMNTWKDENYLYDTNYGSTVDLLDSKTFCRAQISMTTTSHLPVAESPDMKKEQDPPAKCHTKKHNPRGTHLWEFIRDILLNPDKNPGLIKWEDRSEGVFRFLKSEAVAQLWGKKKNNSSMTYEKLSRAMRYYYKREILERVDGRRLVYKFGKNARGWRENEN
In short: as §1

SPI1 = SPI1 (Homo sapiens, UniProt P17947 1-270)
In short: as §1

SPIB = SPIB (Homo sapiens, UniProt Q01892 1-262)
SPIB, sequence (Q01892 whole entry): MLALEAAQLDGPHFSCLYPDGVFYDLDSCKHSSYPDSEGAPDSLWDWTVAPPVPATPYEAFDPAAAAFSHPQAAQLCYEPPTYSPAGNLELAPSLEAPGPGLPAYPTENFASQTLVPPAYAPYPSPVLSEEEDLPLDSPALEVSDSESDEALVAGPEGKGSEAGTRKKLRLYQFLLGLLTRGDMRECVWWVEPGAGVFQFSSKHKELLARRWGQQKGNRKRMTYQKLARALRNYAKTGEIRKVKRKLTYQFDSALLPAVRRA
In short: as §1

ELK3 = biological target: T6, ELK3 (Homo sapiens, UniProt P41970 1-407)
T6 sequence: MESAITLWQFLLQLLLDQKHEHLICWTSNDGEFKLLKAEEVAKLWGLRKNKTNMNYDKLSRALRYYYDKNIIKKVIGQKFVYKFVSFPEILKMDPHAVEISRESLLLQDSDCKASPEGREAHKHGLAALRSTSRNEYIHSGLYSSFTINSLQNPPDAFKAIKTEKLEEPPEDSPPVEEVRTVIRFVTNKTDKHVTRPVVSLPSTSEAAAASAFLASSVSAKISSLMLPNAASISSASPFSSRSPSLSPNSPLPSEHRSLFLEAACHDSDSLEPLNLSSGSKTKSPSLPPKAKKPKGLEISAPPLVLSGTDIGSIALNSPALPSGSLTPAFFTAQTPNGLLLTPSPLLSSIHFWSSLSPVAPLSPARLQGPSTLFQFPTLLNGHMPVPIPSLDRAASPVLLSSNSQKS
In short: as §1

FEV = biological target: T7, FEV (Homo sapiens, UniProt Q99581 1-238)
T7 sequence: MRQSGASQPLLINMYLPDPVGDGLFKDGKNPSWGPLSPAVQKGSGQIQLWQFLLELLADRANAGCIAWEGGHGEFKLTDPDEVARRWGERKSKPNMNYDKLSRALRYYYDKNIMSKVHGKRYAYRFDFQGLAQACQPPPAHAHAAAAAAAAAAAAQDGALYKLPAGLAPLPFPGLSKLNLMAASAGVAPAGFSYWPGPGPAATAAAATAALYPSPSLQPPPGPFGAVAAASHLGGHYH
In short: as §1

ETV5 = ETV5 (Homo sapiens, UniProt P41161 1-510)
ETV5, sequence (P41161 whole entry): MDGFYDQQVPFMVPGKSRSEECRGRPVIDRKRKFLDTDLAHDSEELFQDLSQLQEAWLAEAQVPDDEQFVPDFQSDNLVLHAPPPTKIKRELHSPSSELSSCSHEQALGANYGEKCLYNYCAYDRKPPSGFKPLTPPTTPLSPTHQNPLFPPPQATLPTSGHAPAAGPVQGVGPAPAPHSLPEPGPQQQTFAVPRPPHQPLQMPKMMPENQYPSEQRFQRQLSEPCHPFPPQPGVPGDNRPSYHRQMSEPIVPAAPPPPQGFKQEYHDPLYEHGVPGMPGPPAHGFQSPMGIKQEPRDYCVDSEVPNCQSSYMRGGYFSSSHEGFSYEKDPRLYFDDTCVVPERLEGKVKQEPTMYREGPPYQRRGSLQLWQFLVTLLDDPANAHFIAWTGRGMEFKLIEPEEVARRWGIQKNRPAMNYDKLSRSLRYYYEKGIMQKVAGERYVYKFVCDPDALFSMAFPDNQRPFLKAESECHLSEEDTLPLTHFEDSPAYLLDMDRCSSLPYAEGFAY
In short: as §1

SPIC = biological target: T8, SPIC (Homo sapiens, UniProt Q8N5J4 1-248)
T8 sequence: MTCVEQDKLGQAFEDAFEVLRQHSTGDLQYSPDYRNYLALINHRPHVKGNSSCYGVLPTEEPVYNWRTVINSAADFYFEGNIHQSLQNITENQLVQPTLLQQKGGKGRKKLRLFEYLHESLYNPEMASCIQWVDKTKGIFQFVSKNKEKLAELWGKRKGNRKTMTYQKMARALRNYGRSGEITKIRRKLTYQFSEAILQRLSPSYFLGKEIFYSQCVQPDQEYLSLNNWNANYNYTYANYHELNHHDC
In short: as §1

ELF4 = ELF4 (Homo sapiens, UniProt Q99607 1-663)
ELF4, sequence (Q99607 whole entry): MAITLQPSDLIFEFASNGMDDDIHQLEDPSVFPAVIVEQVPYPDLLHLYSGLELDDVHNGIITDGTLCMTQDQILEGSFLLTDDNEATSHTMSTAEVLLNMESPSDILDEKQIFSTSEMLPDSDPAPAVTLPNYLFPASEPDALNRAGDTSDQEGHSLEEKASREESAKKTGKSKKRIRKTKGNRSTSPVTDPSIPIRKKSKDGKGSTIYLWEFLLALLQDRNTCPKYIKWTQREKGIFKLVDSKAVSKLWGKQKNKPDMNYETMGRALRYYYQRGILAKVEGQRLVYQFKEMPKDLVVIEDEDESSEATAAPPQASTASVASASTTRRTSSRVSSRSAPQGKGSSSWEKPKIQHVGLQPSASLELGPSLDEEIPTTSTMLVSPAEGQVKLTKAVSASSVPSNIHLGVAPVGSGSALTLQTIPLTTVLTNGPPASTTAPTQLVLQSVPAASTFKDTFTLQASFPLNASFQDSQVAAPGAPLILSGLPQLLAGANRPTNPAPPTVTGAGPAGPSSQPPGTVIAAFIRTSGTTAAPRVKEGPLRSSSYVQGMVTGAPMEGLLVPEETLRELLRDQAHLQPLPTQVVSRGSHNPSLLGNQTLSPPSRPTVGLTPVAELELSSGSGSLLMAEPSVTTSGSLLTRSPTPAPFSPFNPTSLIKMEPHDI
In short: as §1

ELK4 = biological target: T9, ELK4 (Homo sapiens, UniProt P28324-2 1-405)
T9 sequence: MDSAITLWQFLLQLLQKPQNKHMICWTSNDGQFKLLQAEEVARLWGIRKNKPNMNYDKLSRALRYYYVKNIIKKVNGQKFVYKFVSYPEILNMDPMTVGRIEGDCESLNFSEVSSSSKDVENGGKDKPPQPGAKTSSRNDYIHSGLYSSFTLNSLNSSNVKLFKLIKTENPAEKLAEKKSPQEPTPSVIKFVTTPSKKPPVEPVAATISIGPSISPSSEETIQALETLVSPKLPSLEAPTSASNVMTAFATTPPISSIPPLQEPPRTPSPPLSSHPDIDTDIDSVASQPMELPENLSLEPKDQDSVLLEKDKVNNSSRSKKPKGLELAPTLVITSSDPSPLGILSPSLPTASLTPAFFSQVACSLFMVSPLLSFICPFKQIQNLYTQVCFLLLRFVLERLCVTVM
In short: as §1

ETV2 = biological target: T10, ETV2 (Homo sapiens, UniProt O00321 1-342)
T10 sequence: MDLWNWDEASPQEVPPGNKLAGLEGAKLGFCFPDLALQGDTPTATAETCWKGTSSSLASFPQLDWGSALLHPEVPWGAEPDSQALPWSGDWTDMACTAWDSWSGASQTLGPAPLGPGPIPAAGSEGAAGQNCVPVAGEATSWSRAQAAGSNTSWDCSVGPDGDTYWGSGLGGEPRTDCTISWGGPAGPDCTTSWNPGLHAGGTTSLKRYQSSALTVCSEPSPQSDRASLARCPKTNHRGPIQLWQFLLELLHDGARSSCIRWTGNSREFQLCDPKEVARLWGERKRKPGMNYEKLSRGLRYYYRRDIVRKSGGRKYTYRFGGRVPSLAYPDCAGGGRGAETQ
In short: as §1

ELF3 = biological target: T11, ELF3 (Homo sapiens, UniProt P78545 1-371)
T11 sequence: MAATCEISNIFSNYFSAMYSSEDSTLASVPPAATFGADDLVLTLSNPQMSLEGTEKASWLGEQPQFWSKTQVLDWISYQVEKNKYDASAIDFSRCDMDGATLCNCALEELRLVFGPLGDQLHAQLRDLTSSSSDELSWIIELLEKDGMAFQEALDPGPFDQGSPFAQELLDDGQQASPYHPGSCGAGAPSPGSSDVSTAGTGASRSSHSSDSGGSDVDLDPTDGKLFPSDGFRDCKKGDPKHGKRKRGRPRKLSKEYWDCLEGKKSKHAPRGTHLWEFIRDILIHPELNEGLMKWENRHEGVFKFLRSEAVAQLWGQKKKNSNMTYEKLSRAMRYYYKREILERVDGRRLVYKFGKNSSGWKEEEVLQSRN
In short: as §1

ETV1 = ETV1 (Homo sapiens, UniProt P50549 1-477)
ETV1, sequence (P50549 whole entry): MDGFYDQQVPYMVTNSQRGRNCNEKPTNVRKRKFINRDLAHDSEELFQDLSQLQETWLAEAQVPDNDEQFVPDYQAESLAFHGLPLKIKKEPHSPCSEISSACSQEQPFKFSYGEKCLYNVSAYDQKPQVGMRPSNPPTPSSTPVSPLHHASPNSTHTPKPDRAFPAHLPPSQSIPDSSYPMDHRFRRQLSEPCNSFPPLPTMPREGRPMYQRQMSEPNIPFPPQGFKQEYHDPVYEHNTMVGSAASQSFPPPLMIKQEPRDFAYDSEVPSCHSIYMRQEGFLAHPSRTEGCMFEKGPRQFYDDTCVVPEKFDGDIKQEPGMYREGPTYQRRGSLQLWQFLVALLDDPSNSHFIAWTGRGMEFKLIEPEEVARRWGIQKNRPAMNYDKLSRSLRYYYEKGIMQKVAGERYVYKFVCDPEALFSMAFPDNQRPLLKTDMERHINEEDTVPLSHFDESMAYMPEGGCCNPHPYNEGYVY
In short: as §1

ACCCGG was tested, and the binding signal (FLI1) was 1.62 fold enrichment (6-mer frequency, TF over GST control), the binding signal (ELK1) was 1.67 fold enrichment (6-mer frequency, TF over GST control) and the binding signal (GABPA) was 1.62 fold enrichment (6-mer frequency, TF over GST control). The binding signal (ERG) was 1.84 fold enrichment (6-mer frequency, TF over GST control), the binding signal (ELF1) was 1.75 fold enrichment (6-mer frequency, TF over GST control) and the binding signal (EHF) was 1.96 fold enrichment (6-mer frequency, TF over GST control). For the same sequence, the binding signal (SPI1) was 1.54 fold enrichment (6-mer frequency, TF over GST control), the binding signal (SPIB) was 1.77 fold enrichment (6-mer frequency, TF over GST control) and the binding signal (ELK3) was 1.71 fold enrichment (6-mer frequency, TF over GST control). For the same sequence, the binding signal (FEV) was 1.61 fold enrichment (6-mer frequency, TF over GST control), the binding signal (ETV5) was 1.89 fold enrichment (6-mer frequency, TF over GST control) and the binding signal (SPIC) was 1.61 fold enrichment (6-mer frequency, TF over GST control). For the same sequence, the binding signal (ELF4) was 1.7 fold enrichment (6-mer frequency, TF over GST control), the binding signal (ELK4) was 1.52 fold enrichment (6-mer frequency, TF over GST control) and the binding signal (ETV2) was 1.63 fold enrichment (6-mer frequency, TF over GST control). The binding signal (ELF3) was 1.77 fold enrichment (6-mer frequency, TF over GST control) and the binding signal (ETV1) was 1.81 fold enrichment (6-mer frequency, TF over GST control).
In the case of GGAAGC, the binding signal (FLI1) was 1.5 fold enrichment (6-mer frequency, TF over GST control), the binding signal (ELK1) was 1.64 fold enrichment (6-mer frequency, TF over GST control) and the binding signal (GABPA) was 1.45 fold enrichment (6-mer frequency, TF over GST control). The binding signal (ERG) was 1.85 fold enrichment (6-mer frequency, TF over GST control), the binding signal (ELF1) was 1.39 fold enrichment (6-mer frequency, TF over GST control) and the binding signal (EHF) was 1.68 fold enrichment (6-mer frequency, TF over GST control). For the same sequence, the binding signal (SPI1) was 1.74 fold enrichment (6-mer frequency, TF over GST control), the binding signal (SPIB) was 1.63 fold enrichment (6-mer frequency, TF over GST control) and the binding signal (ELK3) was 1.77 fold enrichment (6-mer frequency, TF over GST control). For the same sequence, the binding signal (FEV) was 1.74 fold enrichment (6-mer frequency, TF over GST control), the binding signal (ETV5) was 1.79 fold enrichment (6-mer frequency, TF over GST control) and the binding signal (SPIC) was 1.39 fold enrichment (6-mer frequency, TF over GST control). The binding signal (ELF4) was 1.4 fold enrichment (6-mer frequency, TF over GST control), the binding signal (ELK4) was 1.43 fold enrichment (6-mer frequency, TF over GST control) and the binding signal (ETV2) was 1.54 fold enrichment (6-mer frequency, TF over GST control). For the same sequence, the binding signal (ELF3) was 1.48 fold enrichment (6-mer frequency, TF over GST control) and the binding signal (ETV1) was 1.82 fold enrichment (6-mer frequency, TF over GST control).
